Measured values from PubChem BioAssay (NCATS).
Where “and” joins values, the source holds several entries; their conditions need not be identical. Equal values may be shown once. Results filed as inconclusive are left out. Unmarked numbers belong to inactive results. Calls of active or inactive are those of the source. The call rests on the fitted dose curve; in most records, active means well fitted inhibition curve with a large enough effect; inconclusive means small, poorly fitted or top-dose-only effect; inactive means flat fitted curve, though single readings scatter.

system: HEK293; experiment: Cytotoxic Profiling of Annotated Libraries Using Quantitative High-Throughput Screening (AID 1296008); conditions: Five cell lines viability, CellTiter-Glo ATP luminescence, 48-72 h; max response: active compounds read low; further: nearly all actives have a fitted effect of over 60% in size
Method in brief: (§1)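 Cells exposed to compounds for 48 or 72 hr at 37 degrees Celsius. Viability read as ATP-coupled luminescence with CellTiter-Glo after 10 min at room temperature.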
On the % scale 0 is the no-effect control and ±100 the full control effect; potency means the concentration at half of the fitted maximal effect.

SMILES	Potency
CC(C)C[C@@H](C(=O)N[C@H](C(=O)OC1CCCC1)c1ccccc1)[C@H](O)C(=O)NO	18.7 µM (active)
C=CCc1cccc(C=NNC(=O)CN2CCN(Cc3ccccc3)CC2)c1O	13.2 µM (active)
CNC1CCC(N(Cc2cccc(-c3ccncc3)c2)C(=O)c2sc3ccccc3c2Cl)CC1 (centres undefined)	8.33 µM (active) and 7.31 µM (active)
O=C(O)Cc1cccc(OCCCN(Cc2cccc(C(F)(F)F)c2Cl)CC(c2ccccc2)c2ccccc2)c1	16.6 µM (active)

system: HaCat; experiment: as above; conditions: Five cell lines viability, CellTiter-Glo ATP luminescence, 48-72 h; max response: active compounds read low
Method in brief: as §1

SMILES	outcome	max response [%]	Potency
CN1CCC[C@H]1CCO[C@](C)(c1ccccc1)c1ccc(Cl)cc1	inactive	–	–
CC(C)(F)C[C@H](N[C@@H](c1ccc(-c2ccc(S(C)(=O)=O)cc2)cc1)C(F)(F)F)C(=O)NC1(C#N)CC1	inactive	–	–
COc1ccc2nc3cc(Cl)ccc3c(Nc3cc(CN4CCCC4)c(O)c(CN4CCCC4)c3)c2n1	inactive	–	–
CCCCc1ccc(NS(=O)(=O)c2ccc(C)c(C(=O)N3CCN(c4cccc(C)c4C)CC3)c2)cc1	–	-17	–
N=C1SC(=Cc2ccc(-c3ccc4c(c3)C(=O)NC4=O)o2)C(=O)N1c1ccc(Br)cc1	inactive	–	–
COc1cc2c(cc1Cc1cccc(Cl)c1F)c(=O)c(C(=O)O)cn2[C@H](CO)C(C)C	–	-24.6	–
CC[C@H](C)n1cc(C)c2c(C(=O)NCc3c(C)cc(C)[nH]c3=O)cc(-c3ccc(N4CCNCC4)nc3)cc21	inactive	–	–
O=C(C=Cc1ccc(O)cc1)c1ccc(O)cc1O	inactive	–	–
CC(C)c1c(C(=O)Nc2ccccc2)c(-c2ccccc2)c(-c2ccc(F)cc2)n1CC[C@H](O)C[C@@H](O)CC(=O)O	–	–	20.9 µM (active)
CNC(=O)[C@H](Cc1ccccc1)NC(=O)[C@H](CC(C)C)[C@H](CSc1cccs1)C(=O)NO	–	–	13.2 µM (active)
COc1c(C)c2c(c(O)c1CC=C(C)CCC(=O)O)C(=O)OC2	–	-8.02	–
CNC(=O)c1cc(Oc2ccc(NC(=O)Nc3ccc(Cl)c(C(F)(F)F)c3)c(F)c2)ccn1	inactive	–	–
O=C(Nc1cccc2c(=O)cc(-c3nn[nH]n3)oc12)c1ccc(OCCCCc2ccccc2)cc1	inactive	–	–
CN(C)CC[C@H](CSc1ccccc1)Nc1ccc(S(=O)(=O)NC(=O)c2ccc(N3CCN(Cc4ccccc4-c4ccc(Cl)cc4)CC3)cc2)cc1[N+](=O)[O-]	–	–	18.7 µM (active)
OC(c1cc(C(F)(F)F)nc2c(C(F)(F)F)cccc12)C1CCCCN1 (centres undefined)	inactive	–	–
Cc1ccc(NC(=O)c2cccc(N(C)C)c2)cc1NC(=O)c1ccc(O)cc1	inactive	–	–
O=C1CN2Cc3c(ccc(Cl)c3Cl)N=C2N1	–	-28.5	–
CN1C(=O)C[C@H](C(=O)N[C@@H](Cc2cnc[nH]2)C(=O)N2CCC[C@@H]2C(N)=O)NC1=O	–	-3.47	–
CN(C)CCCNC(=O)c1ccc(-c2cc(O)c3ncccc3c2)cc1	–	-4.67	–
Cc1ccccc1C(=O)c1ccc(Nc2ccc(Br)cc2N)cc1Cl	–	-2.01	–
Cc1[nH]c(C=C2C(=O)Nc3ccc(S(=O)(=O)N(C)c4cccc(Cl)c4)cc32)c(C)c1C(=O)N1CCN(C)CC1	–	-0.347	–
CON(C)C(=O)N1N=C(c2cc(F)ccc2F)S[C@]1(CCCN)c1ccccc1	–	-26.8	–
CO[C@H]1O[C@@H]2O[C@@]3(C)CC[C@@H]4[C@@H](C)CC[C@@H]([C@H]1C)[C@@]24OO3	–	-9.33	–
COc1ccc(-c2oc3c(CC=C(C)C)c(O)cc(O)c3c(=O)c2O)cc1	inactive	–	–

system: KB-3-1; experiment: as above; conditions: Five cell lines viability, CellTiter-Glo ATP luminescence, 48-72 h; max response: active compounds read low
Method in brief: as §1

SMILES	max response [%]	outcome	Potency
CN1CCC[C@H]1CCO[C@](C)(c1ccccc1)c1ccc(Cl)cc1	-5.55	–	–
CC(C)(F)C[C@H](N[C@@H](c1ccc(-c2ccc(S(C)(=O)=O)cc2)cc1)C(F)(F)F)C(=O)NC1(C#N)CC1	7.07	–	–
CN[C@H]1[C@@H](O[C@@H]2[C@H](O[C@@H]3[C@@H](O)[C@@H](O)[C@@H](N=C(N)N)[C@@H](O)[C@@H]3N=C(N)N)O[C@H](C)[C@@]2(O)C=O)O[C@@H](CO)[C@@H](O)[C@H]1O	–	inactive	–
CCC[C@H](Nc1nc(-c2ccc(NC(=O)NCC)c(OC)c2)ncc1C)c1cccnc1	–	–	0.0047 µM (active)
N=C1SC(=Cc2ccc(-c3ccc4c(c3)C(=O)NC4=O)o2)C(=O)N1c1ccc(Br)cc1	–	inactive	–
CCN(CC)CCCCNc1nc2cc(Cl)c(Cl)cc2nc1-c1ccc(-c2cccs2)s1	–	–	13.2 µM (active)
CNC(=O)[C@H](Cc1ccccc1)NC(=O)[C@H](CC(C)C)[C@H](CSc1cccs1)C(=O)NO	2.61	–	–
CNC(=O)c1cc(Oc2ccc(NC(=O)Nc3ccc(Cl)c(C(F)(F)F)c3)c(F)c2)ccn1	1.15	–	–
O=C(Nc1cccc2c(=O)cc(-c3nn[nH]n3)oc12)c1ccc(OCCCCc2ccccc2)cc1	-16.8	–	–
CN(C)CC[C@H](CSc1ccccc1)Nc1ccc(S(=O)(=O)NC(=O)c2ccc(N3CCN(Cc4ccccc4-c4ccc(Cl)cc4)CC3)cc2)cc1[N+](=O)[O-]	2.51	–	–
Cc1ccc(NC(=O)c2cccc(N(C)C)c2)cc1NC(=O)c1ccc(O)cc1	5.76	–	–
CN(C)S(=O)(=O)c1ccc2c(c1)C(=Cc1cc3c([nH]1)CCCC3)C(=O)N2	-0.966	–	–
CN1C(=O)C[C@H](C(=O)N[C@@H](Cc2cnc[nH]2)C(=O)N2CCC[C@@H]2C(N)=O)NC1=O	–	inactive	–
CON(C)C(=O)N1N=C(c2cc(F)ccc2F)S[C@]1(CCCN)c1ccccc1	–	–	0.0008 µM (active)
CO[C@H]1O[C@@H]2O[C@@]3(C)CC[C@@H]4[C@@H](C)CC[C@@H]([C@H]1C)[C@@]24OO3	–	inactive	–
COc1ccc(-c2oc3c(CC=C(C)C)c(O)cc(O)c3c(=O)c2O)cc1	6.49	–	–
